Measurements from PubChem BioAssay (Tox21).
“And” between values parts separate entries of the source, which are not always exact repeats. Equal values may be shown once. Inconclusive results are not listed. Where a call stands in place of a potency, no number is given. A structure can be active in one record and inactive in another. The source made the active and inactive calls. Unless noted, calls follow the shape of the dose curve; as a rule, active = well fitted curve in the direction sought with a large enough effect in the repeat runs; inconclusive = weak or mixed curves; inactive = no such curve, though single readings can be large; an effect the other way counts as inactive or inconclusive.

Legend:
[1] = qHTS assay to identify small molecule agonists of H2AX (AID 1224845; active = well fitted activation curve with a large enough effect in the signal ratio in the repeat runs, not every such curve was filed as active; the % refers to the signal ratio; also: potency is read from the fitted curve at half-maximal effect)
How it was run: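 Phospho-H2AX Ser139 measured by HTRF (ex 320 nm; em 665 and 620 nm) after 24 hr antibody incubation. Compounds, 15 concentrations, 0.76% DMSO, were applied to CHO-K1 cells for 3hr at 37C before lysis.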

[2] = qHTS assay to identify small molecule agonists of the hypoxia (HIF-1) signaling pathway (AID 1224846; active = well fitted activation curve with a large enough effect in the signal ratio in the repeat runs, not every such curve was filed as active; the % refers to the signal ratio)
How it was run: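 Hypoxia-pathway activation was scored as increased beta-lactamase from an HRE-controlled reporter in ME-180 cells; plated at 2,000 cells per well with 0.5% dialyzed FBS, they were exposed 17 hrs to compounds and then given CCF4-AM.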

[3] = qHTS assay to identify small molecule agonists of H2AX - cell viability counter screen (AID 1224847; calls by dose curve; also: nearly all actives have a fitted effect of over 30% in size; also: potency is read from the fitted curve at half-maximal effect)
How it was run: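 Wild-type CHO-K1 cells (10% FBS medium) were plated overnight at 37C, exposed to compounds at 15 concentrations for 3 hr at 37C (0.76% DMSO final), and viability was read as CellTiter-Glo luminescence after 30 min at room temperature.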

[4] = qHTS assay to identify small molecule agonists of the estrogen related receptor (ERR) signaling pathway from Tox21 library (AID 1224849; calls by dose curve; also: nearly all actives have a fitted effect of over 15% in size); conditions: ERR reporter cell line, ONE-Glo luciferase, 18 h
How it was run: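 Six hours post-seeding at 37 C/5% CO2, ERR cells receive DMSO-solubilised compounds; after 18 h at 37 C, ONE-Glo reagent is applied and luminescence recorded.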

[5] = qHTS RealTime-Glo MT Cell Viability Assay in HepG2 cells - 24 hour (AID 1224867); also: nearly all actives have a fitted effect of over 50% in size; also: potency is read from the fitted curve at half-maximal effect
How it was run: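 Luminescence read-out: viable HepG2 cells reduce a prosubstrate to a NanoLuc substrate, giving a signal proportional to live cell number. Reads taken at 0, 8, 16, 24, 32 and 40 h of compound exposure at 37 C.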

[6] = qHTS RealTime-Glo MT Cell Viability Assay in HEK293 cells - 32 hour (AID 1224868); also: nearly all actives have a fitted effect of over 50% in size; also: potency is read from the fitted curve at half-maximal effect
How it was run: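 Nonlytic real-time viability readout: viable cells convert prosubstrate to NanoLuc substrate, giving luminescence proportional to live cell number. HEK293, 600 cells/well, compound added after 5 h, continuous culture at 37 C.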

[7] = A CellTox Green Cytotoxicity Assay to monitor cytotoxicity in HEK293 cells - 0 hour (AID 1224869); also: nearly all actives have a fitted effect of over 50% in size; also: potency is read from the fitted curve at half-maximal effect
How it was run: (§1)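 Seeding of HEK293 cells together with cytotoxicity dye preceded a 5 h incubation at 37 C/5% CO2. Test compounds in DMSO were then added and fluorescence monitored across 40 h.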

[8] = qHTS RealTime-Glo MT Cell Viability Assay in HepG2 cells - 40 hour (AID 1224870); also: nearly all actives have a fitted effect of over 50% in size; also: potency is read from the fitted curve at half-maximal effect
How it was run: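 Real-time viability: cells seeded at 600 per well together with NanoLuc and cell-permeant prosubstrate, compounds added after 5 h incubation. Luminescence tracked at 0, 8, 16, 24, 32 and 40 h of exposure.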

[9] = A CellTox Green Cytotoxicity Assay to monitor cytotoxicity in HEK293 cells - 40 hour (AID 1224871); also: nearly all actives have a fitted effect of over 45% in size; also: potency is read from the fitted curve at half-maximal effect
How it was run: as §1

[10] = qHTS assay to identify small molecule antagonists of the estrogen related receptor (ERR) signaling pathway from Tox21 library (AID 1224848); also: nearly all actives have a fitted effect of over 50% in size
How it was run: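 Reading was by luminescence 30 min after ONE-Glo addition. Before that, ERR cells at 2,000 per well had rested 6 h at 37 C/5% CO2 and then received pin-tooled compounds in DMSO for 18 h at 37 C.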

SMILES	Potency [1]	outcome [2]	Potency [3]	activity change, positive = activation ([4]; at 42.5 µM (top of the series))	activity change, positive = activation ([4]; at 92.4 µM (top of the series))	Potency [5]	Potency [6]	Potency [7]	Potency [8]	Potency [9]	Potency [10]
O=C1OC2(c3ccccc31)c1cc(I)c(O)c(I)c1Oc1c2cc(I)c(O)c1I	51.1 µM (active)	inactive	11.3 µM (active) and 28.7 µM (active) and 8.65 µM (active)	-27.3% (inactive) and -18.3% (inactive) and -7.34% (inactive)	-20.6% (inactive)	39 µM (active) and 27.9 µM (active)	49.1 µM (active) and inactive	15.5 µM (active) [middle of 4 runs]	24.6 µM (active) and 12.4 µM (active) and 29.8 µM (active)	11.8 µM (active) [middle of 4 runs]	
OC[C@@H](O)[C@@H](O[C@@H]1O[C@H](CO)[C@H](O)[C@H](O)[C@H]1O)[C@H](O)[C@@H](O)CO	inactive	inactive	inactive	4.37% (inactive)	5.88% (inactive)	inactive	inactive	inactive	inactive		
Oc1c(Cl)ccc(Cl)c1Cl	inactive	inactive	inactive		1.41% (inactive) and -6.03% (inactive)	inactive	inactive	inactive	inactive	inactive	
O=C(O)c1cc(=O)[nH]c(=O)[nH]1	inactive	inactive	inactive		2.48% (inactive)	inactive	inactive	inactive	inactive	inactive	inactive
C[C@]12C=CC(=O)C=C1CC[C@H]1[C@@H]3C[C@@H](O)[C@](O)(C(=O)CO)[C@@]3(C)C[C@H](O)[C@@]12F	inactive	inactive	inactive	2.12% (inactive)	-0.443% (inactive)	inactive	inactive	inactive	inactive	inactive	
O=C(O)CCCCCCCCCCCC(=O)O	111 µM (active) and inactive	inactive	inactive		-2.27% (inactive)	inactive	inactive	inactive	inactive	27.1 µM (active) and inactive	
NCCOCCO	inactive	inactive	inactive		-2.16% (inactive) and 1.44% (inactive)	inactive	inactive	inactive	inactive		
CN(C)C	inactive	inactive	inactive			inactive	inactive	inactive	inactive		
CCCCCC1C(=O)CCC1CC(=O)OC (stereo unspecified)	inactive	inactive	inactive		0.33% (inactive) and 0.3% (inactive)	inactive	inactive	inactive	inactive		
COc1cc([C@H]2Oc3cc([C@H]4Oc5cc(O)cc(O)c5C(=O)[C@@H]4O)ccc3O[C@@H]2CO)ccc1O	inactive	inactive	inactive	4.78% (inactive)	-26.2% (inactive)	inactive	inactive	inactive and 15.1 µM (active)	inactive		
CC(=O)[C@H]1CC[C@H]2[C@@H]3CC=C4C[C@@H](O)CC[C@]4(C)[C@H]3CC[C@]12C	inactive	inactive	inactive	-14.3% (inactive)	-23.4% (inactive)	inactive	inactive	inactive	inactive	inactive	
NCCN	inactive	inactive	inactive			inactive and 38.9 µM (active)	inactive	inactive	inactive and 13.8 µM (active)		
CCCCCCCCCCCCCO	inactive	inactive	inactive		0.0318% (inactive) and 3.04% (inactive)	inactive	inactive	inactive	inactive	inactive	
CCCCCCCCCCC(CO)CCCCCCCC (stereo unspecified)	inactive	inactive	inactive			inactive	inactive	inactive	inactive		
CCCCCC=O	inactive	inactive	inactive		8.48% (inactive) and 5.45% (inactive)	inactive	inactive	inactive	inactive		
CCO[Si](CCCNC(N)=O)(OCC)OCC	inactive	inactive	inactive		8.59% (inactive) and 5.1% (inactive)	inactive	inactive	inactive	inactive	inactive	
ClC/C=C/CCl	inactive	inactive	inactive		-1.09% (inactive) and 0.131% (inactive)	inactive	inactive	inactive	inactive		
C=CCCCCCCCCCC	inactive	inactive	inactive			inactive	inactive	inactive	inactive		
Brc1nc2ccccc2s1	inactive	inactive	inactive			inactive	inactive	inactive	inactive	inactive	
CCCOCCO	inactive	inactive	inactive			inactive	inactive	inactive	inactive	inactive	
CC(=O)Oc1ccc(C(c2ccc(OC(C)=O)cc2)c2ccccn2)cc1	inactive	inactive	inactive			inactive	inactive	inactive	inactive	inactive	
Nc1cc([N+](=O)[O-])ccc1C(=O)O	inactive	inactive	inactive			inactive	inactive	inactive	inactive	inactive	
